Data: PubChem BioAssay AID588742 (Southern Research Specialized Biocontainment Screening …, 2011)
Among all 1,800 compounds or so, about 410 (23%) were called active. No rule for the calls is given here. Not all results are given here. A call without a number means that no potency is given here. Potency and affinity values are given separately.

experiment: Vero cell cytotoxicity, cytotoxicity control for flavivirus capping enzyme inhibitors (AID 588742); settings: Vero cells viability, cytotoxicity counter-screen; series mostly up to 40 µM

Structure (SMILES)	outcome
CCOc1cc(/C=N/N=C2/NC(=O)C(CC(=O)O)S2)ccc1OCc1ccc(Cl)cc1 (configuration not stated)	inactive
Cn1cc([N+](=O)[O-])c(C(=O)N(Cc2ccccc2)Cc2ccccc2)n1	inactive
CNc1ccc(Br)cc(C(=O)/C=C/c2cccc(OC)c2OC)c1=O	inactive
COc1ccc(Br)cc1/C=C/C(=O)NC(=S)Nc1ccc(Cl)c(C(=O)O)c1	inactive
CC1(C)CC(=O)C(C(C2=C(O)CC(C)(C)CC2=O)c2ccc(O)c([N+](=O)[O-])c2)=C(O)C1	inactive
O=C(O)/C(=C\c1c(C(=O)O)[nH]c2cc(Cl)cc(Cl)c12)c1ccccc1	inactive
Oc1c(Br)cc(/C=N/n2c(-c3ccccc3)n[nH]c2=S)cc1Br	inactive
CCOCCCNC(=O)CC1Oc2ccc(C)cc2NC1=O (configuration not stated)	inactive
Cc1ccc(CC(CC(=O)Nc2cccc(C(F)(F)F)c2)C(=O)O)cc1 (configuration not stated)	inactive
O=C1CCCC/C1=C/Nc1ccc2c(c1)OCO2	inactive
CC(=O)Oc1ccc(/C=C2/C(=O)N(c3ccccc3)N=C2C)cc1	inactive
COC(=O)CC1=NN(c2ccccc2)C(=O)/C1=C\c1ccc(OC)cc1	inactive
Cc1ccc(C2C(C#N)=C(N)Oc3nc(-c4ccccc4)[nH]c32)o1 (configuration not stated)	inactive
O=C1C(Cl)=C(NCCc2ccccc2)C(=O)c2ccccc21	inactive
COc1cccc(/C=C2\SC(=S)N(C(C(=O)O)c3ccccc3)C2=O)c1OC (configuration not stated)	inactive
COc1cc2c3c(c1)-c1c(sn(-c4cc(OC)ccc4OC)c1=S)C(C)(C)N3C(=O)C2=O	inactive
C#CCOc1c(Br)cc(/C=C2/C(=O)ON=C2C)cc1OCC	inactive
CCc1ccc(N(C(=O)c2csnn2)C(C(=O)NC(C)(C)CC)c2cccnc2)cc1 (configuration not stated)	inactive
O=C1OC(c2ccccc2)/C(=C(/O)c2ccc(Cl)cc2)C1=O (configuration not stated)	inactive
CC(C)c1noc2ncc(C(=O)c3cc(Cl)cc(Cl)c3O)cc12	inactive
CCCCn1c(=O)nc2n(-c3ccccc3)c3ccccc3cc-2c1=O	inactive
O=C1c2ccccc2C(=O)c2c(/C=C/N3CCCCC3)ccnc21	inactive
O=S(=O)(Nc1c(O)ccc2ccccc12)c1ccccc1	inactive
O=c1ccc2c(-c3ccccc3S(=O)(=O)O)c3ccc(O)c(O)c3oc-2c1O	inactive
Cc1ccc(S(=O)(=O)NN2C(=O)/C(=C/c3ccc(C(=O)O)cc3)SC2=S)cc1	inactive

Structure (SMILES)	outcome
N#CC1=C(N)N(c2ccccc2)C2=C(C(=O)CCC2)C1c1ccsc1 (configuration not stated)	inactive
C=CCn1c(SCC(=O)c2ccccc2)nnc1-c1ccc2c(c1)OCO2	inactive
N#C/C(=C\c1cccs1)C(=O)c1ccccc1	inactive
CC(=O)OCC1=C(C(=O)O)N2C(=O)C(NC(=O)CCn3nc(C(F)(F)F)c(Br)c3C3CC3)C2SC1 (configuration not stated)	inactive
COc1ccc(N2CCN(C(=O)CCC(=O)N3Cc4ccccc4Oc4ncccc43)CC2)cc1	inactive
CN1C(C(=O)NCc2cccs2)=CC(c2ccc(F)cc2)=NS1(=O)=O	inactive
O=C(O)C(c1ccccc1)N1C(=O)/C(=C/c2cccs2)SC1=S (configuration not stated)	inactive
Nc1ccc(S(=O)(=O)Nc2nccs2)cc1N=Nc1ccccc1[N+](=O)[O-]	inactive
CCOC(=O)c1cc(-c2ccco2)nc2c1c(C)nn2CCC#N	inactive
COc1cc(C(C2C(=O)CC(C)(C)CC2=O)C2C(=O)CC(C)(C)CC2=O)ccc1O	inactive
COc1cccc(/C=C2\SC(=S)N(NS(=O)(=O)c3ccccc3)C2=O)c1OC	inactive
O=C1NC(=S)N/C1=C/C=C/c1ccccc1	inactive
CN(C)c1ccc(C=Nc2ccc(N(C)C)cc2)cc1	inactive
CCCC(C(=O)O)N1C(=O)/C(=C2\C(=O)N(C)c3ccccc32)SC1=S (configuration not stated)	inactive
CCN1/C(=C2\C(=O)N(C)C(=S)N2C)C=Cc2cc(OC)ccc21	inactive
O=C(O)CN1C(=O)/C(=C\c2cccc(OCc3ccc(Cl)cc3Cl)c2)SC1=S	inactive
O=C(CNC(=O)N1CC(=O)Nc2ccccc21)Nc1cccc(F)c1	inactive
O=C(O)c1[nH]c2ccccc2c1C(c1ccccc1)c1c(C(=O)O)[nH]c2ccccc12	inactive
Cc1ccc(S(=O)(=O)/N=C2\C=C(NS(=O)(=O)c3ccc(C)cc3)C(=O)c3ccccc32)cc1	inactive
O=C(O)c1ccc(Nc2nc3ccccc3nc2NS(=O)(=O)c2ccc(F)cc2)cc1	inactive
Cc1ccc(/C=C2\S/C(=N/S(=O)(=O)c3cccs3)NC2=O)cc1	inactive
O=C(O)c1ccc(NC2=C/C(=N/S(=O)(=O)c3cccs3)c3ccccc3C2=O)cc1	inactive
O=C(O)c1ccc(NS(=O)(=O)c2ccc3c(c2)C(=O)c2cc(S(=O)(=O)Nc4ccc(C(=O)O)cc4)ccc2-3)cc1	inactive
CC(C)(C)c1ccc(S(=O)(=O)/N=C2\C=C(NS(=O)(=O)c3ccccc3)C(=O)c3ccccc32)cc1	inactive
Cc1ccc(N2C(N)=C(C#N)C(c3cccnc3)C3=C2CCCC3=O)cc1 (configuration not stated)	inactive

Structure (SMILES)	outcome
C=CCOc1cccc(C2C(C(=O)c3cc4ccccc4o3)=C(O)C(=O)N2c2cc(C)on2)c1 (configuration not stated)	inactive
CCOc1ccc(NS(=O)(=O)c2ccc(Cl)c(N=Nc3c(O)[nH]c(=S)[nH]c3=O)c2)cc1Br	inactive
C/C(=N\Nc1cccc(C(=O)O)c1)c1ccc2c(c1)Nc1ccccc1S2	inactive
CC(N=Cc1cccc(O)c1O)c1ccccc1 (configuration not stated)	inactive
CSc1ccc(C(c2c(C(=O)O)[nH]c3ccccc23)c2c(C(=O)O)[nH]c3ccccc23)cc1	inactive
CN(C(=S)Nc1ccc(SC(F)F)cc1)c1ccc(O)cc1	inactive
CC(C)c1nc(SCC(=O)N2CCCC2)c2ccccc2n1	inactive
CC(=O)OCC1=C(C(=O)O)N2C(=O)C(NC(=O)c3ccc(COc4c(C)cccc4Cl)o3)C2SC1 (configuration not stated)	inactive
Cc1ccc([C@@H]2CC=C(C(=O)O)[C@H](c3ccc(Br)cc3)N2S(=O)(=O)c2ccc(C)cc2)cc1	inactive
CC1=C/C(=C(/c2cc(C)c(O)c(Br)c2)c2ccccc2S(=O)(=O)O)C=C(Br)C1=O	inactive
COc1cc(/C=C2\SC(=S)N(C(C(=O)O)c3ccccc3)C2=O)cc(OC)c1OC (configuration not stated)	inactive
C[N+](C)(CCOc1ccccc1)Cc1ccccc1 (tested in a mixture with another compound)	inactive
O=C(CSc1nc2scc(-c3ccco3)c2c(=O)n1-c1ccccc1)NCC1CCCO1 (configuration not stated)	inactive
CC(C)(C)C1CCc2c(sc(NC(=O)C3CC=CCC3C(=O)O)c2C#N)C1 (configuration not stated)	inactive
O=C(NC(NC(=S)Nc1ccccc1C(=O)O)C(Cl)(Cl)Cl)c1ccccc1 (configuration not stated)	inactive
C=CCOc1ccc(C(c2c(C(=O)O)[nH]c3ccccc23)c2c(C(=O)O)[nH]c3ccccc23)cc1	inactive
COc1cccc(C=Nc2cc(C(C)C)c(O)cc2C)c1O	inactive
O=C(O)COc1ccccc1/C=N/NC(=O)c1cc(-c2ccc(Cl)cc2)nc2ccccc12	inactive
Cc1c(Cl)cccc1NS(=O)(=O)c1ccc2c(c1)C1C=CCC1C(c1ccc(C(=O)O)cc1)N2 (configuration not stated)	inactive
CCOc1ccc(N(C)C(=O)CCc2nnc3ccc(N4CCCC4)nn23)cc1	inactive
Cn1c(SCC(=O)N2CCCCC2)nc2cccnc21	inactive
O=C1NC2=C(C(=O)CCC2)C(c2ccccc2[N+](=O)[O-])N1 (configuration not stated)	inactive
Nc1sc2c(c1C(=O)NC1CC1)CCCC2	inactive
O=C(CCCN1C(=O)/C(=C/c2ccco2)SC1=S)Nc1cccc(C(=O)O)c1	inactive
COc1ccc(N2CCC(CNC(=S)Nc3c(C)cccc3C)C2)cc1 (configuration not stated)	inactive

Structure (SMILES)	outcome
CC(Cc1cccc(C(F)(F)F)c1)NCCOC(=O)c1ccccc1 (configuration not stated)	inactive
O=C(Cc1cnn(-c2ccccc2)c1)c1ccc(O)c(O)c1O	inactive
Cc1ccc(S(=O)(=O)ON2C(=O)c3ccccc3C2=O)c(C)c1	inactive
O=c1c(C(c2ccc(O)cc2)c2c(O)nc3n(c2=O)CCCS3)c(O)nc2n1CCCS2	inactive
O=[N+]([O-])c1ccc(Cl)c2c1C1C=CCC1C(c1ccccn1)N2 (configuration not stated)	inactive
Cc1c(OCC(=O)NCCCN2CCCC2=O)ccc2c3c(c(=O)oc12)CCCC3	inactive
Cc1cc(=O)c2c(o1)C(=O)c1occc1C2=O	inactive
C/C(=C/CCC(C)[C@H]1CC[C@@]2(C)C3=C(CC[C@]12C)[C@@]1(C)CCC(=O)C(C)(C)[C@@H]1CC3)C(=O)O (some centres not stated)	inactive
CCOc1cc(C2CC(=O)N3CN(C4CCCCC4)CSC3=C2C#N)ccc1O (configuration not stated)	inactive
N#CC1=C(N)N(c2ccc(Br)cc2)C2=C(C(=O)CCC2)C1c1cccnc1 (configuration not stated)	inactive
Cc1[nH]n(-c2ccccc2)c(=O)c1N=Nc1ccccc1C(=O)O	inactive
COc1cc(/C=C2\S/C(=N/S(=O)(=O)c3ccccc3)NC2=O)c([N+](=O)[O-])cc1OC	inactive
COc1cc(/C=C2/C(=O)NN(c3cccc(C)c3)C2=O)cc([N+](=O)[O-])c1O	inactive
COc1cc(/C=C2/C(=O)NN(c3ccc(F)cc3)C2=O)cc([N+](=O)[O-])c1O	inactive
O=C(O)CN1C(=O)/C(=C2\SC(=S)N(C(Cc3ccccc3)C(=O)O)C2=O)c2ccccc21 (configuration not stated)	inactive
O=C(O)c1cnn2c(C(F)(F)F)cc(-c3ccccc3)nc12	inactive
O=C1Nc2ccc(Cl)cc2C12Nc1ccccc1-c1nnc(SCc3ccccc3F)nc1O2 (configuration not stated)	inactive
Cc1csc(N/N=C/c2ccc(O)c([N+](=O)[O-])c2)n1	inactive
Cc1cc(O)c(C(C)C)cc1N=Cc1ccccc1[N+](=O)[O-]	inactive
Cc1ccc(S(=O)(=O)Nc2nc(-c3ccc(F)cc3)cs2)cc1	inactive
CC(=O)c1cc(O)c2ccccc2c1O	inactive
Cc1nc(COC(=O)c2cc(O)c3ccccc3c2O)cs1	inactive
